Results as given in the supplement of paper PMC10338343.
± gives the standard deviation.

tested on: EfPiwi piRISC loaded with L1MC piRNA (26 nt); assay: pre-steady-state target cleavage rate (min^-1); auxiliary factor: 500 nM Ephydatia muelleri Gtsf1; guide: L1MC piRNA 5'p-UAACUAAAUACUAUGCAAGCUGUAGG; MIWI and MILI are mouse PIWI proteins and EfPiwi is from a freshwater sponge; tags in brackets are library labels; higher = faster piRNA-guided slicing of the target
Method in brief: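 Cleave-'n-Seq: 1 nM active affinity-purified piRISC with one synthetic guide and 0.1 nM transcribed, DNA-blocked target RNA library were mixed, with or without 500 nM GTSF1 partner protein, in HEPES–potassium acetate buffer at 33 °C for 0–8 or 0–960 min. Uncleaved targets were sequenced and normalised to depth and to weakly complementary targets, three trials were pooled, and k3 was capped at 0.0001 min^-1. The pre-steady-state cleavage rate was fitted […].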

Row | Sequence | pre-steady-state target cleavage rate
1 | UCCUGGAUGUCGAAGGAUAGUUUUUAGUUA | < 0.0001
2 | UCCUGGAUGUCGAACGUAUGUAUUUAGAUUA | < 0.0001
3 | UCCUGGAUGAAGCUUGCAUAGUAUUUAGUUA | 0.0366 ± 0.0082
4 | UCCUGCUACAGCUUCCAUAGUAUUUACAAA | 0.00279 ± 0.0021
5 | UCCUGCUACAGCUUGCAUAGUAUGUAGUUA | 0.00311 ± 0.0014
6 | UCCUGGAUGUCGAACCAUCGUAUUUAGUUA | < 0.0001
7 | UCCUCCUACAGCUUGCAUAGUAUUUUCAUA | 0.00665 ± 0.0037
8 | UCCUGCUACACCUUGCAUAGUAUUUUGUUA | 0.00317 ± 0.0023
9 | UCCUGCUACAGCAUGCAUAGUUUUUAGUUA | 0.00363 ± 0.0018
10 | UCCUCCUACAGCUUGCUUAGUAUUUACAAA | 0.00329 ± 0.003
11 | UCCUGGAUGUCGAACGUAAGUAUUUAAUUA | < 0.0001
12 | UCCUGGAUCAGGUUGCAUUGUAUUUAGUUA | 0.00567 ± 0.0021
13 | UCCUGGAUGUGCUUGCAUCGUAUUUAGUUA | 0.00598 ± 0.0028
14 | UCCUGCAACAGCUAGCAUAGUAUUUAGUUA | 0.0145 ± 0.004
15 | UCCUGGUACAGCUUGCAUAGUAUUUAUGUUA | 0.00329 ± 0.0024
16 | UCCUGGAUGUCGAUGCAUACUAUUAAGUUA | < 0.0001
17 | UCCUGGAUGUCGAACGUAUCUAUUAUCUUA | < 0.0001
18 | UCCUCCUACAGCUUGCAUAGUAUUUAGUUG [g2:g26:cont:t1G] | 0.00723 ± 0.0029
19 | UCCUGGAUCACUUGCAUAGUAUUUAGUUA | 0.0567 ± 0.014
20 | UCCUGGAACAGCUUCCAUAGUAUUUAGAAA | 0.00411 ± 0.0022

Row | Sequence | pre-steady-state target cleavage rate
21 | UCCUGCUAGAGCUUGCAUUGUAUUUAGUUA | 0.00751 ± 0.0022
22 | UCCUCCUACAGCUUGCAUACUAAUUAGUUA | 0.00358 ± 0.0017
23 | UCCUGGAUGAACUUGCAUAGUAUUUAGUUA | 0.0179 ± 0.0064
24 | UCCUGCUACAGCUUGCAUAGUUAUUUAGUUA | 0.00578 ± 0.0032
25 | UCCUGGUAGAGCUUGCUUAGUAUUUAGUUA | 0.00885 ± 0.0045
26 | UCCUCCUACAGCAUGCAUACUAUUUAGUUA | 0.00724 ± 0.0028
27 | UCCUGGAUGUCGAACCAUUGUAUUUAGUAA | < 0.0001
28 | UCCUGGAUCAGCUUGCAUAGUAUUUACAUA | 0.00271 ± 0.0021
29 | UCCUGCUACAGCUUCCUUAGUAUUUAGUUA | 0.00425 ± 0.0019
30 | UCCUGCUAGUGCUUGCAUAGUAUUUAGAAA | 0.00258 ± 0.0014
31 | UCCUGGAUGUCGAACCAUGGUAUUUAGUUA | < 0.0001
32 | UCCUGCUACAGCUUGCAUAGUAAUUUCAAA | 0.00378 ± 0.0027
33 | UCCUGGUACAGCUUCCAUAGUAUUUAGUAA | 0.00378 ± 0.0022
34 | UCCUGGAACAGCUUGCAUAGUAUUUAGUAUA | 0.00935 ± 0.005
35 | UCCUGCUACAGCUUGCAUAGUAUAUACAAA | 0.00238 ± 0.0022
36 | UCCUGCUAGACCUUGCAUAGUAUUUAGUUA | 0.00526 ± 0.0023
37 | UCCUCCUACAGCUUGCAUAGUAUUUAUGUUA | 0.00546 ± 0.0027
38 | UCCUGGAUGUCGAACGUAUCUAGUUUAGUUA | < 0.0001
39 | UCCUGGUACAACUUGCAUAGUAUUUAGUUA | 0.017 ± 0.0059
40 | UCCUGGAACAGCUUGCAUACUAUUUUGUUA | 0.00252 ± 0.0023
